Results published in publication PMC4336329 (PLoS ONE, 2015).
The campaign covered roughly 310,000 compounds. About 2,200 (0.71%) showed an effect of 50% or more. Effects have a minus sign here. The list comes from a sample in which strong results are over-represented; it also holds similar structures and randomly drawn compounds.

These compounds were tested against human ether-à-go-go-related gene (hERG) potassium channel (human, UniProt Q12809) (assay: primary screen, population patch clamp on CHO cells stably expressing hERG; higher = less effect of the substance).
human ether-à-go-go-related gene (hERG) potassium channel, sequence (Q12809 whole entry, looked up): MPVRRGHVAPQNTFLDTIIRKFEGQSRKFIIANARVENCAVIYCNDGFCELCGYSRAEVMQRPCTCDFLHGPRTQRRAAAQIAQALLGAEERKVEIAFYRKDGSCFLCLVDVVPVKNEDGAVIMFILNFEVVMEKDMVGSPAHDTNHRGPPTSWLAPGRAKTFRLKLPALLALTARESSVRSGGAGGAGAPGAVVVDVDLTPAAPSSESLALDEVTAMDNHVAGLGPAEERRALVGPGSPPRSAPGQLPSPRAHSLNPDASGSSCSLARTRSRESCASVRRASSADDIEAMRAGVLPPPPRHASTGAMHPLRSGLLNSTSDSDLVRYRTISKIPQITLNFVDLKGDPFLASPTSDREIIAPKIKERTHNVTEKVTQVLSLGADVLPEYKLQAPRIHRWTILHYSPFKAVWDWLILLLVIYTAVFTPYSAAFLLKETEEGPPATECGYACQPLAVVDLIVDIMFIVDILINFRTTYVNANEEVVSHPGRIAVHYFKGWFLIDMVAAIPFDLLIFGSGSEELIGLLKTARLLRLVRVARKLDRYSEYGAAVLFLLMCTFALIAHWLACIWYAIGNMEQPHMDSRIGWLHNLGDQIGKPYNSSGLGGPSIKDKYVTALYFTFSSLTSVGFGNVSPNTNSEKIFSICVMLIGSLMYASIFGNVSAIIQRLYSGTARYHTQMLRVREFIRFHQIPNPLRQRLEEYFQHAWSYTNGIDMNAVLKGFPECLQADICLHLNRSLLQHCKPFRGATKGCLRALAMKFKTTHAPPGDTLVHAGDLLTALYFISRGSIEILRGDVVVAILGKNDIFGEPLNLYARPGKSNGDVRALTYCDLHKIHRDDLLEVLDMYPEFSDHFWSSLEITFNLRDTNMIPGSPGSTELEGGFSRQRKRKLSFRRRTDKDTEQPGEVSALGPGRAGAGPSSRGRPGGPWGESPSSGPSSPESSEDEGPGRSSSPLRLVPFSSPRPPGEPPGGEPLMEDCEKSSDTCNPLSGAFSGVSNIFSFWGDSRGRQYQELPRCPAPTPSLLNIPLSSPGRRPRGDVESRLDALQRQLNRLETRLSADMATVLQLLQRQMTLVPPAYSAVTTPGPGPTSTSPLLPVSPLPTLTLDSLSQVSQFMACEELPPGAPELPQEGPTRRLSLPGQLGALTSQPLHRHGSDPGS

Structure (SMILES)	hERG current change (%, negative = inhibition) at 1uM [%]
Br.CCn1c2c(c(=N)c3ccccc31)CCC2	12
CCC(=O)c1ccccc1OCCCN1CCC(Cc2ccccc2)CC1.O=C(O)C(=O)O	-87
CNC(=O)/C(=C\C=C\c1ccccc1)NC(=O)c1ccc([N+](=O)[O-])cc1	-85
Cc1nc2ccccc2c(=O)n1NC(=O)Cc1ccc(Br)cc1	5.31
COc1ccc(CN2CCCC(C(=O)c3ccc(Cl)cc3)C2)cc1Cn1cccn1 (centres unmarked)	-78.4
Cc1[nH]n(-c2ccc([N+](=O)[O-])cc2)c(=O)c1C=NCCc1ccc(S(N)(=O)=O)cc1	13.6
COc1ccc(C(=O)N2CCC(C(=O)Nc3ccc(C)cc3)CC2)cc1	-31.9
CCN(C(=O)/C=C/c1ccc(OC)cc1)C1CCS(=O)(=O)C1 (centres unmarked)	-3.05
CCN1CCN(c2c(Cl)cccc2NC(=O)c2ccco2)CC1	-70.7
F[B-](F)(F)F.OCC[NH+]=c1cc(-c2ccccc2)oc2ccc(Cl)cc12	-71.1
O=C(CNC(=O)C12CC3CC(CC(C3)C1)C2)NC1=NCCS1	12.3
Fc1ccc(OCCOCCN2CCNCC2)cc1.O=C(O)C(=O)O	10.4
Cc1ccc2nc3nc(NCC4CCCO4)c(C(=O)NC4CCCC4)cc3c(=O)n2c1 (centres unmarked)	-83.8
O=C(O)Cn1c(=O)c2c3c(sc2n(Cc2ccc(Cl)cc2Cl)c1=O)CCCC3	6.14
CCOC(=O)C(C)Sc1nc2c(c(=O)[nH]c(=O)n2C)n1Cc1ccc(Cl)cc1 (centres unmarked)	-78.7
CC(C)C[C@@H](COc1ccccc1)N1CCN(CC(C)C)CCC1=O	-21.2
C/C(=N\O)C(=O)NCCN(C)C	13.6
CC(=O)Nc1ccc(CN2CCCC(C(=O)c3cccc(C(F)(F)F)c3)C2)cc1 (centres unmarked)	7.86
COC(=O)c1cc(NC(=O)CN2CCC(C(N)=O)(N3CCCCC3)CC2)cc(C(=O)OC)c1	5.65
CC(=O)Oc1ccc(/C=C(\NC(=O)c2ccco2)C(=O)NCc2ccccc2)cc1	-58.9
O=C(/C=C/c1cccc(F)c1)Nc1cc(S(=O)(=O)N2CCOCC2)ccc1N1CCCC1	0.626
COc1ccc(C(=O)C2CCCN(Cc3cccc(C)n3)C2)c(OC)c1 (centres unmarked)	-58.3
COc1cccc(CN2CCC(N(CCc3ccccc3)Cc3ccccc3)CC2)c1OC.O=C(O)C(=O)O	0.877

Structure (SMILES)	hERG current change (%, negative = inhibition) at 1uM [%]
COc1cc(C2C(C#N)=C(N)Oc3n[nH]c(C)c32)cc2c1OCO2 (centres unmarked)	-3.12
CS(=O)(=O)N1CCc2cc(-c3csc(NC(=O)Cc4cccs4)n3)ccc21	-5
COC(=O)c1c(NC(=O)c2cccs2)sc2c1CCC(C)C2 (centres unmarked)	9.97
CC(C)CC(=O)OCC(=O)Nc1ccccc1Sc1ccccc1	11.1
COc1ccc(NC(=O)CN2CCN(CC(=O)Nc3ccc4c(c3)OCO4)CC2)cc1	-85.9
COc1ccc(Nc2c3c(nc4ccccc24)CCC3)cc1.Cl	-14.5
O=C(CSc1nnc(-c2cccnc2)n1-c1ccccc1)NCc1ccc2c(c1)OCO2	-47.9
COc1cccc(CNn2c(-c3cccc(C)c3)nc3ccccc3c2=O)c1	6.03
COc1ccc(C(=O)C2CCCN(C3Cc4ccccc4C3)C2)c(OC)c1 (centres unmarked)	-68.2
O=S(=O)(c1ccc(F)c(F)c1)N1CCN(Cc2ccc3c(c2)OCO3)CC1	-9.04
COc1ccc(-n2nnnc2SCC(=O)c2ccc(O)c(O)c2)cc1	1.49
Cc1ccc(/C=C/C(=O)NCCCN2CCN(CCCNC(=O)/C=C/c3ccc(C)cc3)CC2)cc1	7.32
COCCn1c(SCC(=O)N2CC(=O)Nc3ccccc32)nc2ccccc2c1=O	-3.74
COc1cc(C(=O)N2CCN(CCCc3ccccc3)CC2)cc(OC)c1OC	3.21
O=C(Nc1ccc(NC(=O)c2cccc([N+](=O)[O-])c2)cc1)c1cccc([N+](=O)[O-])c1	9.44
CCOC(=O)N1CCC(N2CCCC(C(=O)c3ccccc3OC)C2)CC1 (centres unmarked)	-59.3
CCOC(=O)C1(CCc2ccccc2)CCN(Cc2csc(C(C)=O)c2)CC1	-33.6
CCOC(=O)C1(CCOc2ccccc2)CCN(Cc2ccncc2)CC1	-23.5
CN(C)C(=O)/C(=C/c1ccc(-c2cccc([N+](=O)[O-])c2)o1)NC(=O)c1ccccc1	5.68
CCCc1cc(=O)[nH]c(SCC(=O)NC)n1	-0.511
CCn1cc(Br)c(C(=O)N(C)Cc2ccccc2)n1	11.4
Cc1ccc(Cc2cc(C)n[nH]c2=O)cc1	27.1
Cc1ccc2nc3c(cc(C(=O)NCc4ccco4)c(=N)n3C3CCCC3)c(=O)n2c1	-83.2

Structure (SMILES)	hERG current change (%, negative = inhibition) at 1uM [%]
O=C(/C=C/c1ccccc1)N1CCCN(C(=O)/C=C/c2ccccc2)CC1	-44
O=C(CN1CCC(n2nnc3ccccc32)CC1)NCc1cccs1	-47.3
O=C(NCCS(=O)(=O)N1CCN(c2ccccc2F)CC1)C1CC(=O)N(c2ccc(F)cc2)C1 (centres unmarked)	5.78
COc1cccc(CCNC(=O)c2ccc(OC)c(OC3CCN(C(C)C)CC3)c2)c1	-2.35
CSCCC(NC(=O)c1ccco1)C(=O)N1CC=C(c2ccccc2)CC1 (centres unmarked)	-1.93
C=CCn1c(SCC(=O)N2CCN(c3ccccc3)CC2)nnc1-c1ccco1	4.57
Cc1cc(C(=O)NC2CCCc3c2cnn3-c2ccc(C(C)(C)C)cc2)nn1C (centres unmarked)	16.5
CCCOc1ccc(C(=O)N2CCN(c3ccc(N)cc3Cl)CC2)cc1	-6.51
COc1ccc(COc2ccc(S(=O)(=O)N3CCCC3)cc2C(N)=O)cc1F	17.7
CC(C)CC(=O)Nc1cc2nn(-c3ccccc3)nc2cc1Cl	-0.947
Cc1cccc(CN2CCC(C(=O)Nc3cccc(-c4cccc(F)c4)c3)CC2)n1	-66.1
COc1ccc(S(=O)(=O)N2CCOCC2)cc1NC(=O)CCc1cc(OC)c(OC)c(OC)c1	2.32
Clc1ccc(-c2nc(NCCN3CCOCC3)c3ccccc3n2)cc1	-16.9
O=C(CN(C(=O)c1csnn1)c1ccccc1C(F)(F)F)NC1CCCCC1	14.5
Cc1oc(-c2ccc(Cl)cc2)nc1CN1CCCC(C(=O)N2CCOCC2)C1 (centres unmarked)	-32.9
COc1ccccc1Nc1nc(N)nc(CN(C)C2CCCCC2)n1	-11.7
O=C1NC(=S)N(c2ccccc2)C(=O)/C1=C/c1ccco1	5.88
COc1ccc(-c2cc(C)no2)cc1S(=O)(=O)N(C)c1ccc(C)cc1	4.37
O=C(c1ccco1)N1CCN(c2cccc(Cl)c2)CC1	9.98
CCn1cc(-c2nnnn2-c2ccc(Cl)cc2)c(=O)c2ccccc21	-16.3
COC(=O)c1[nH]c2ccccc2c1NC(=O)C(C)N1CC(C)OC(C)C1 (centres unmarked)	10.2
CCCN(CCC)C(=O)Nc1cc(Cl)ccc1OC	14.4
COc1ccc2oc(C(=O)c3ccccc3)c(NC(=O)CN3CCN(C)CC3)c2c1	-12.2

Structure (SMILES)	hERG current change (%, negative = inhibition) at 1uM [%]
CCCC(=O)Nc1nc2c(C)c(Cl)ccc2s1	6.64
CNC(=S)NC1CC2CCCC(C1)N2Cc1ccc(C)cc1 (centres unmarked)	-4.5
Cc1occc1-c1nnc(SCC(=O)NC2CCCC2)n1C	13.5
COC(=O)Cc1ccc(NC(=S)N2CCN(C(=O)C3CCCO3)CC2)cc1 (centres unmarked)	5.7
CCCN(CCC)CCCNC(=S)Nc1ccc2nc(N3CCCC3)cc(C)c2c1	-14.5
O=C1NC(=O)C(CCc2ccncc2)(CCc2ccncc2)C(=O)N1CCc1ccccc1	-23.1
CCOc1ccc(Br)cc1S(=O)(=O)NC1CC(C)(C)NC(C)(C)C1	17
O=C(O)CCC(=O)Nc1cccc(-c2csc(-c3ccccc3)n2)c1	4.25
COc1ccc(CC2(CO)CCN(Cc3cnn(-c4ccc(F)cc4)c3)CC2)cc1	-79.2
Cc1cc(=O)oc2cc(OC(C)C(=O)NC3CCN(Cc4ccccc4)CC3)ccc12 (centres unmarked)	-52.6
CC1C(=O)N2CCCc3cc(NC(=O)C(=O)NCc4ccccn4)cc1c32 (centres unmarked)	8.33
Cc1ccc(N2CCN(CC(O)COc3ccc([N+](=O)[O-])cc3)CC2)cc1 (centres unmarked)	-65.4
CCOC(=O)C1CCN(Cc2ccc(Cl)nc2)CC1	11.6
O=C(OCc1nnc(-c2ccc(Br)cc2)o1)c1ccco1	-3.17
CNc1ncc(-c2nnnn2-c2ccccc2)c(-c2ccccc2)n1	8.07
N#Cc1ccc(-c2ccc(OCC(O)CN3CCCCC3)cc2)cc1 (centres unmarked)	-52.1
Cc1ccc(NC(=O)/C(=C\c2cccs2)NC(=O)c2ccccc2)cc1	-1.02
Cl.Cn1c2c(c3ccccc31)CCN1CCC[C@]21c1ccccc1	12.1
COc1cccc(Cn2c(NCC(C)C)nc3c2c(=O)n(C)c(=O)n3C)c1	-7.04
CC(=O)c1ccc2c(c1)OCCOCCOCCOCCO2	-3.2
